The values below come from the supplement of paper PMC8387472.

For this test, the system named is mESC LDLR-Dup GFP reporter (SpCas9 MH-deletion repair). Description: fraction of GFP+ cells relative to DMSO control (fold change); higher = more MH-deletion repair to in-frame LDLR (or more editing). The note with it: 2 µM; 7 days post-transfection.

Several values for one entry are separate records, joined by “and”; a condition that tells them apart may be missing. Identical values can stand only once. Counter-ions that a name gives are not always drawn. ± gives the standard deviation of the averaged measurements.

Take `O=C(NO)c1cccc(C(=O)NCCc2ccccc2)c1`: the “fraction of GFP+ cells” value came to 0.743 ± 0.17. Consider `C[C@]1(c2nc3c(C(N)=O)cccc3[nH]2)CCCN1` [Veliparib (ABT-888)], for which the “fraction of GFP+ cells” value is 0.657 ± 0.19. Then `CC(C(=O)Nc1cccc(/N=C/c2c(O)ccc3ccccc23)c1)c1ccccc1` (configuration not stated) [Salermide], with 0.987 ± 0.56; and `COc1ccc(S(=O)(=O)NCc2ccc(C(=O)NCCc3ccc(Cl)cn3)cc2)cc1`, with 0.936 ± 0.16. In the case of `CN(C)c1ccc(-c2nc3ncc(Cl)c(N4CCN(CC(=O)Nc5nccs5)CC4)c3[nH]2)cc1`, the “fraction of GFP+ cells” value stood at 0.872 ± 0.39. Regarding `CC1CCc2cc(F)cc3c(=O)c(C(=O)O)cn1c23` (configuration not stated) [Flumequine], the “fraction of GFP+ cells” value was determined as 0.977 ± 0.12. `COc1cccc2oc(-c3ccccc3)cc(=O)c12` [5-methoxyflavone]: the “fraction of GFP+ cells” value stood at 0.869 ± 0.26. Regarding `CNC(=O)c1nn(C)c2c1C(C)(C)Cc1cnc(Nc3ccc(N4CCN(C)CC4)cc3)nc1-2`, the “fraction of GFP+ cells” value stood at 0.352 ± 0.06. On to `Cn1c(=O)cc(C(=O)Nc2ccc3c(c2)OCCO3)c2ccccc21`, for which the “fraction of GFP+ cells” value stood at 0.931 ± 0.27. On to `N#Cc1cnc(Nc2cc(NC[C@H]3CNCCO3)c(C(F)(F)F)cn2)cn1`, for which the “fraction of GFP+ cells” value amounted to 1.18 ± 0.1. Turning to `O=C(NCC1(c2nc(-c3ccccc3)cs2)CCOCC1)c1cccc(-c2noc(C(F)(F)F)n2)c1`, the “fraction of GFP+ cells” value stood at 0.752 ± 0.12. In the case of `Cc1cn([C@H]2O[C@@H](CO)[C@H](O)[C@H]2F)c(=O)[nH]c1=O` [Clevudine], the “fraction of GFP+ cells” value was found to be 0.898 ± 0.28. For the molecule `CCc1nc(N)nc(N)c1-c1ccc(Cl)cc1` [Pyrimethamine], the “fraction of GFP+ cells” value was found to be 1.5 ± 1.2. As for `N#Cc1ccc(COC[C@H]2O[C@@H](n3c(NCc4ccc(Cl)c(Cl)c4)nc4c(N)ncnc43)[C@H](O)[C@@H]2O)cc1`, the “fraction of GFP+ cells” value is 1.89 ± 0.17.

As to `O=c1oc2c(O)c(O)cc3c(=O)oc4c(O)c(O)cc1c4c23` [Ellagic acid], the “fraction of GFP+ cells” value came to 0.913 ± 0.11. Then `CC1COc2c(N3CCN(C)CC3)c(F)cc3c(=O)c(C(=O)O)cn1c23` (configuration not stated) [Ofloxacin], with 1.08 ± 0.19; and `Nc1nc(=O)c2nc(CNc3ccc(C(=O)N[C@@H](CCC(=O)O)C(=O)O)cc3)cnc2[nH]1` [Folic acid], with 1.24 ± 0.46; and `NS(=O)(=O)C#Cc1ccccc1`, with 1.11 ± 0.052.

Take `Nc1ncnc2c1ncn2[C@@H]1O[C@H](CO)[C@@H](O)[C@H]1O` [Adenosine]: the “fraction of GFP+ cells” value was found to be 1.04 ± 0.13. Then `O=S(=O)(N=Cc1c(O)ccc2ccccc12)c1cccs1`, with 1.15 ± 0.65.

Consider `O=c1[nH]c(=O)n(C2CC(O)C(CO)O2)cc1Br` (configuration not stated) [Bromodeoxyuridine (BrdU)], for which the “fraction of GFP+ cells” value is 1.79 ± 0.2. Consider `CC(=O)c1c(C)c2cnc(Nc3ccc(N4CCNCC4)cn3)nc2n(C2CCCC2)c1=O`, for which the “fraction of GFP+ cells” value is 1.36 and 0.964. Consider `CCCC(CCC)C(=O)O` [Divalproex Sodium], for which the “fraction of GFP+ cells” value is 0.742 ± 0.1. For the molecule `Cc1nc(-c2cccnc2)sc1C(=O)Nc1ccccc1-c1cn2c(CN3CCOCC3)csc2n1`, the “fraction of GFP+ cells” value is 1.34 ± 0.54. For `CCN1C(=O)CNc2ncc(-c3ccc(-c4nc[nH]n4)nc3C)nc21`, the “fraction of GFP+ cells” value was 0.696 ± 0.12. For the molecule `O=c1cc(-c2cccc3c2Sc2ccccc2S3)oc(N2CCOCC2)c1`, the “fraction of GFP+ cells” value was 0.661 ± 0.19. As to `CC1=CC(=O)c2ccccc2C1=O` [Menadione], the “fraction of GFP+ cells” value is 1.27 ± 0.36.

Turning to `CS(=O)(=O)c1ccc(-c2cnc(N)c(C(=O)Nc3ccccc3)n2)cc1`, the “fraction of GFP+ cells” value came to 0.582 ± 0.061.

As to `CC(=O)c1cc([N+](=O)[O-])c(Sc2cccc(Cl)c2Cl)s1`, the “fraction of GFP+ cells” value amounted to 0.919 ± 0.038.

Consider `Cc1nc(N(C)C(=O)Cc2ccc(-c3ccccn3)cc2)sc1S(N)(=O)=O` [Pritelivir (BAY 57-1293)], for which the “fraction of GFP+ cells” value came out at 1.01 ± 0.22. As for `O=C(O)CCCc1ccccc1` [Sodium Phenylbutyrate], the “fraction of GFP+ cells” value was 0.708 ± 0.082.

Consider `CN(CCOc1ccc(CC2SC(=O)NC2=O)cc1)c1ccccn1` (configuration not stated) [Rosiglitazone maleate], for which the “fraction of GFP+ cells” value was determined as 1.52 ± 0.23. `O=C(O)c1cc(=O)[nH]c(=O)[nH]1` [Orotic acid (6-Carboxyuracil)]: the “fraction of GFP+ cells” value came out at 0.847 ± 0.26.

As to `C=C(C)[C@@H]1CC[C@]2(C(=O)O)CC[C@]3(C)[C@H](CC[C@@H]4[C@@]5(C)CC[C@H](O)C(C)(C)[C@@H]5CC[C@]43C)[C@@H]12` [Betulinic acid], the “fraction of GFP+ cells” value stood at 0.997 ± 0.13. For the molecule `CN(C)CCCCC(=O)Nc1ccc(NC(=S)NC(=O)c2ccc(C(C)(C)C)cc2)cc1` [Tenovin-6], the “fraction of GFP+ cells” value was 0.625 ± 0.2. As to `CN(C)Cc1ccc(-c2nc3cccc4c3n2CCNC4=O)cc1`, the “fraction of GFP+ cells” value worked out at 0.517 ± 0.015. Take `CC(ONC(=O)c1cc(C(F)(F)F)cc(C(F)(F)F)c1)C(=O)Nc1ccc(Cl)cc1` (configuration not stated): the “fraction of GFP+ cells” value is 0.994 ± 0.12.
